The sample as a whole holds a higher share of hits than the screen did.
Pf Dd2 growth = Plasmodium falciparum Dd2 growth inhibition. P. falciparum Dd2 growth, SYBR Green, 72 h. Potency, µM (highest dose often 28.9 µM), without a hit: at the highest dose activity, negative = inhibition, most hits filed as inhibitors. actives 4.3% (n = 120,000). AID 1347417; active = well fitted inhibition curve with a large enough effect;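 also: plate controls were DMSO vehicle for no effect and reference drug for full effect; nearly all actives have a fitted effect of over 65% in size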
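Readout: SYBR Green fluorescence, 485 nm excitation, 535 nm emission, after ~16 h lysis at 37C. Before that, Dd2-infected red cells (2.5% hematocrit) grew 72 h with compound, 29 uM top final concentration.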
The depositor's hits bear a star; [ ] = remark or other dose. Potency is read from the fitted curve at half-maximal effect.

How did O=C(NCC(=O)N1CCN(c2ccccn2)CC1)c1cncc(Br)c1 do in these assays?
Pf Dd2 growth: -24%

How did O=C(Cc1ccccc1Cl)N1CCC2(CC1)NC(=O)N(c1cccc(F)c1)N2 do in these assays?
Pf Dd2 growth: -9%

Results for Cc1ccc(NC(=O)c2nc(S(C)(=O)=O)ncc2N(Cc2ccc(C(C)(C)C)cc2)Cc2ccco2)cc1C ?
Pf Dd2 growth: 7.1µM*

How did O=C(CCC[C@@H]1[C@H]2CCCN3CCC[C@@H](CN1C(=O)C1CCC1)[C@@H]23)NCC1CC1 do in these assays?
Pf Dd2 growth: -11%

Results for CCCCN(CC)CCCNC(=O)c1cn(C)c(=O)c2c1c1ccccc1n2C ?
Pf Dd2 growth: inactive

How did O=C(c1ccncc1)N1CC2CCC(C1)N2Cc1cccc(-c2ccc(F)cc2F)c1 do in these assays?
Pf Dd2 growth: -9%

Results for COc1ccc(S(=O)(=O)N2CCC(n3cnnc3C3CC3)CC2)cc1Cl ?
Pf Dd2 growth: inactive

Results for Cc1ccc(CN2CC[C@H](c3nc4ccc(C(F)(F)F)cc4[nH]3)C2)cc1 ?
Pf Dd2 growth: 11µM*

Results for COc1ccc(C(=O)Nc2nc3n(n2)C(c2ccc(Cl)cc2)C=C(c2ccccc2)N3)cc1OC (stereo not given) ?
Pf Dd2 growth: 7.9µM*

Results for COc1ccc(-c2cc(C(=O)NC3CCNCC3)c3c(C)nn(-c4ccccc4)c3n2)cc1 ?
Pf Dd2 growth: 11µM*

Results for CC(C)C[C@@H]1N[C@H](C(=O)NCCN(C)C)Cc2cn(Cc3ccncc3)c3cccc1c23 ?
Pf Dd2 growth: 13µM*

How did CCCCN1C(=O)c2ccccc2C(C(=O)NCc2ccncc2)C12CCCCC2 (stereo not given) do in these assays?
Pf Dd2 growth: -28%

Results for COc1ccc(-c2n[nH]c3c2C(c2ccccn2)N(C)C3=O)cc1 (stereo not given) ?
Pf Dd2 growth: -13%

How did CCn1cc(C(=O)N2CCN(c3ccccc3OC)CC2)c2cc(OC)c(OC)cc2c1=O do in these assays?
Pf Dd2 growth: -9%

How did CC(C)[C@]1(O)CN(S(=O)(=O)c2ccc3c(c2)CCC(=O)N3)C[C@H]1C do in these assays?
Pf Dd2 growth: -2%

What do the screens show for `N#Cc1ccc(CN2CCCOCCNC(=O)CC2)cc1`?
Pf Dd2 growth: -8%

Results for CNC(=O)[C@@H]1C[C@H](Oc2cccnc2)CN1C(=O)C1CCCC1 ?
Pf Dd2 growth: 2%

What do the screens show for `Cc1ccc(S(=O)(=O)N2CCCC(Cn3cnc4cccnc43)C2)c(C)c1` (stereo not given)?
Pf Dd2 growth: inactive

What do the screens show for `Cc1ccc(CNC(=O)N2CC(n3cc(C(=O)NCC4CC4)nn3)C2)cc1`?
Pf Dd2 growth: 23%

What do the screens show for `CNC(=O)[C@@H]1C[C@H](Oc2cccnc2)CN1C(=O)c1ccc(OC)c(F)c1`?
Pf Dd2 growth: -13%

What do the screens show for `Cc1c(-c2ccccc2)n(-c2ccccc2O)c2nc3c(c(=O)n(C)c(=O)n3C)n12`?
Pf Dd2 growth: 3.2µM*

How did COc1ccc(CNC(=O)c2ccc3c(c2)N(Cc2ccccc2F)C(=O)c2ccccc2S3(=O)=O)cc1 do in these assays?
Pf Dd2 growth: inactive

Results for COc1cc(OC)cc(C(=O)N2CCC(c3n[nH]c(=O)n3-c3ccc(C)cc3)CC2)c1 ?
Pf Dd2 growth: -9%

What do the screens show for `COCCCNC(=O)c1nc2nc(-c3ccccc3)c(Cl)cc2n1C`?
Pf Dd2 growth: -27%[44.1 µM]

Results for Nc1nc2c(s1)C(c1cccc(F)c1F)CC(=O)N2 (stereo not given) ?
Pf Dd2 growth: inactive

Results for COc1ccc(CN2CCC3(C2)C(=O)N(c2ccccc2)c2ccccc23)cc1 (stereo not given) ?
Pf Dd2 growth: 8.9µM*

Results for Cc1ccccc1Cn1c(=O)n(CC2CCC(C(=O)N3CCOCC3)CC2)c(=O)c2sccc21 (stereo not given) ?
Pf Dd2 growth: -19%

Results for COc1ccc(F)c(CN2CCC(CCC(=O)N3CCN(c4ccccc4)CC3)CC2)c1 ?
Pf Dd2 growth: -30%

Results for CCOCc1nc(C2CCCNC2)no1 (stereo not given) ?
Pf Dd2 growth: 37%

How did NCC(=O)N1Cc2ccccc2CC2(CCCN(CC3CCCC3)C2)C1 (stereo not given) do in these assays?
Pf Dd2 growth: 7.9µM*

Results for CCCn1c(C)cnc1CC1CCCN(S(=O)(=O)c2cc(OC)ccc2OC)C1 (stereo not given) ?
Pf Dd2 growth: 1.3µM*

How did c1cc2nsnc2cc1CN1CCCN(C2CCCC2)CC1 do in these assays?
Pf Dd2 growth: -23%

How did O=C(c1cccc(F)c1)N1CCCC(Cc2noc(-c3ccccc3)n2)C1 (stereo not given) do in these assays?
Pf Dd2 growth: 27%

Results for COc1cc(NS(=O)(=O)c2cc(Br)cc3c2N(C(=O)C2CC2)CC3)cc(OC)c1 ?
Pf Dd2 growth: -18%

What do the screens show for `O=C1Nc2ccccc2CC12CCCN(CC1CCCCC1)C2` (stereo not given)?
Pf Dd2 growth: -21%

Results for CN1C(=O)CC(C(=O)O)C12CCN(Cc1cn(C)nc1-c1ccccc1)CC2 (stereo not given) ?
Pf Dd2 growth: -7%

What do the screens show for `COc1cccc(C(=O)N2C(C(=O)N3CCOCC3)COC23CCN(C(=O)CC(C)(C)C)CC3)c1` (stereo not given)?
Pf Dd2 growth: -5%

How did Fc1ccc(C2Cn3nnc(-c4nc(-c5cccc(Cl)c5)no4)c3CO2)cc1 (stereo not given) do in these assays?
Pf Dd2 growth: 8%

How did O=C(Nc1cccc(F)c1)N1CCC(n2cnnc2C2CC2)C1 (stereo not given) do in these assays?
Pf Dd2 growth: -6%

Results for COC(=O)C1=C(C)N=C2SC=C(CC(=O)NCCCN3CCCC3=O)N2C1c1ccccc1 (stereo not given) ?
Pf Dd2 growth: -19%

What do the screens show for `Cc1cc(F)ccc1NC(=O)c1ccc2nc(Cc3ccccc3)oc2c1`?
Pf Dd2 growth: -21%

How did O=C(NCc1ccco1)c1ccc(CN2C(=O)NC3(CCS(=O)(=O)CC3)C2=O)cc1 do in these assays?
Pf Dd2 growth: -14%

What do the screens show for `COc1cccc(N2CCN(C(=O)CN3CCSc4ccc(S(=O)(=O)N(C)C)cc43)CC2)c1`?
Pf Dd2 growth: 11µM*

Results for N#Cc1ccccc1C(=O)N1CCOC(c2ccc(Cl)c(Cl)c2)C1 (stereo not given) ?
Pf Dd2 growth: -18%

Results for CN(Cc1cc(-c2cccs2)n[nH]1)C(=O)c1cn(CCN)nn1 ?
Pf Dd2 growth: -5%

What do the screens show for `COc1ccc(C(=O)N2CC(c3nnc(-c4ccncc4)o3)C3(CCOCC3)C2)cc1F` (stereo not given)?
Pf Dd2 growth: inactive

What do the screens show for `CC(C)[C@]1(O)CN(C(=O)Cn2[nH]c3ccccc3c2=O)C[C@H]1C`?
Pf Dd2 growth: -5%

How did O=[S+]([O-])(c1cccc(C(F)(F)F)c1)N1CCc2nc(C3CC3)nc(-c3ccc(Cl)cc3)c2C1 do in these assays?
Pf Dd2 growth: -11%

What do the screens show for `CCc1ncc(C(=O)NC(c2ccc(C)cc2)c2cccs2)cn1` (stereo not given)?
Pf Dd2 growth: 10µM*

What do the screens show for `CCCNC(=O)C1CCC(Cn2c(=O)c3sccc3n(Cc3ccccc3C)c2=O)CC1` (stereo not given)?
Pf Dd2 growth: -6%

What do the screens show for `O=C(O)c1ccc2c(c1)n(Cc1cccc(F)c1)c(=O)c1ccnn12`?
Pf Dd2 growth: inactive

How did COc1ccc(NC(=O)N(C)CC2CCOCC2)cc1F do in these assays?
Pf Dd2 growth: inactive

How did COc1ccc(-c2cc([C@H]3CN4CC[C@H]3C[C@@H]4CNC(=O)c3ccc(N(C)C)cc3)n(C)n2)cc1 do in these assays?
Pf Dd2 growth: -25%

Results for COc1cccc(N2CCN(C(=O)C3CC(=O)N(c4n[nH]c5cccc(F)c45)C3)CC2)c1 (stereo not given) ?
Pf Dd2 growth: -8%

What do the screens show for `O=C1CC(c2ccccc2)N(C(=O)CNC(=O)c2ccc3cc[nH]c3c2)CCCCCN1` (stereo not given)?
Pf Dd2 growth: 10µM*

Results for CC1(c2ccccc2)N(Cc2ccccc2C#N)C(=O)OC12CCN(C(=O)Cc1ccccn1)CC2 (stereo not given) ?
Pf Dd2 growth: inactive

How did CCc1ccc2c(c1)c(=O)c(C(=O)c1ccc(C)cc1)cn2CC(=O)Nc1ccccc1C do in these assays?
Pf Dd2 growth: -2%

Results for COc1ccc(Cl)cc1NC(=O)Cn1c(-c2ccc(F)cc2)nc(C)c(CCO)c1=O ?
Pf Dd2 growth: 14µM*

Results for O=C1CCN(S(=O)(=O)c2ccccc2)CCCC(C(=O)N2CCOCC2)CCN1 (stereo not given) ?
Pf Dd2 growth: -8%

How did Cc1nc(N2CCC(NC(=O)c3ccsc3)CC2)cc(C(F)(F)F)n1 do in these assays?
Pf Dd2 growth: -7%

How did O=C(NCCn1ccn2nc(-c3ccc(F)cc3)cc2c1=O)c1ccsc1 do in these assays?
Pf Dd2 growth: inactive

Results for CN(C)C(=O)c1cccnc1OC1CCN(Cc2cccnc2)CC1 ?
Pf Dd2 growth: inactive

Screens deposited in PubChem BioAssay by National Center for Advancing Translational Sciences (NCATS).
